57 molecules from PubChem BioAssay AID720641 (ICCB-Longwood Screening Facility, Harvard Medical School, 2013) can be followed below.

This assay in a line: S. aureus growth inhibition at 42 and 30 °C, primary screen, LtaS inhibitor project, RN4220, two temperatures (AID 720641). Particulars: OD600, 20 h, 42 °C, stronger effect = lower value.

Hit rate of the full screen: of about 170,000 compounds, about 900 (0.53%) were called active.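 How the source made its calls: active means relative growth at most 50% at the other temperature and 20+ points below 30 °C, or under 10% at both; inactive means the rest, inconclusive results apart.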 What follows is part of a selection rich in actives, with near analogues and random picks from the rest.

Regarding `CCn1c(CCl)nc2cc(C(=O)O)ccc21`, the relative growth is 119% (inactive). Besides, the relative growth (measured here: growth at 30 °C) was found to be 82.3%.

For the molecule `Oc1ccc(SSc2ccc(O)cc2)cc1`, the relative growth is 3.56% (active). Moreover, the relative growth (measured here: growth at 30 °C) is 3.94%.

Turning to `Cc1ccc(NC(=O)CC2SC(=Nc3ccc(S(N)(=O)=O)cc3)NC2=O)cc1` (centres undefined), the relative growth was 100% (inactive). Besides, the relative growth (measured here: growth at 30 °C) was 94.2%.

Consider `CCn1c(CSc2nc3ccccc3s2)nnc1SC(C)C(=O)Nc1ccc(N(C)C)cc1` (centres undefined), for which the relative growth was 116% (inactive). The relative growth (measured here: growth at 30 °C) came out at 97.9%.

`CSc1nnc(NC(=O)c2nc(S(=O)(=O)Cc3ccc(F)cc3)ncc2Cl)s1`: the relative growth was 93.7% (inactive). Besides, the relative growth (measured here: growth at 30 °C) was 90.3%.

Consider `CC(Sc1ncnc2ccccc12)C(=O)Nc1cccc(C(F)(F)F)c1` (centres undefined), for which the relative growth was 115% (inactive). Besides, for the setting “measured here: growth at 30 °C”, the relative growth came to 80.8%.

Take `CCC(CC)NCc1ccc(OC)c(C)c1OC`: the relative growth was 74.7% (inactive). Also, the relative growth (measured here: growth at 30 °C) was found to be 81.6%.

As to `COc1ccc(-c2csc3ncnc(NCCSCc4ccco4)c23)cc1`, the relative growth is 67.1% (inactive). In addition, the relative growth (measured here: growth at 30 °C) was 66.9%.

On to `C1=CCC(/C=N/Nc2nc3ccccc3o2)CC1` (centres undefined), for which the relative growth was 82% (inactive). In addition, the relative growth (measured here: growth at 30 °C) was 84.9%.

`COC(=O)c1ccccc1NC(=O)CSc1ccccn1`: the relative growth was 93.1% (inactive). For the setting “measured here: growth at 30 °C”, the relative growth was 93.2%.

In the case of `CCc1ccc2[nH]c(=O)c(CN(Cc3ccco3)C(=S)NCC(C)C)cc2c1`, the relative growth was 84% (inactive). Also, the relative growth (measured here: growth at 30 °C) amounted to 74.7%.

For the molecule `O=C(NCCSc1ccccc1)c1cccnc1Oc1ccccc1`, the relative growth is 115% (inactive). Moreover, the relative growth (measured here: growth at 30 °C) is 76.2%.

`N#C/C(=C\c1ccc(-c2ccc(S(=O)(=O)N3CCOCC3)cc2)o1)S(=O)(=O)c1ccc(Br)cc1`: the relative growth was 87.4% (inactive). Also, for the setting “measured here: growth at 30 °C”, the relative growth amounted to 90.9%.

On to `Cc1c2cn[nH]c(=O)c2c(C)n1Cc1ccccc1`, for which the relative growth was 88.3% (inactive). Moreover, the relative growth (measured here: growth at 30 °C) was 75.2%.

In the case of `CC(C)n1c(CCC(=O)O)ccc1-c1ccc(F)cc1`, the relative growth was 126% (inactive). Also, for the setting “measured here: growth at 30 °C”, the relative growth was found to be 97.4%.

Regarding `CC(Oc1ccccc1)C(=O)NC1CCCCC1` (centres undefined), the relative growth is 110% (inactive). Also, for the setting “measured here: growth at 30 °C”, the relative growth came to 98.3%.

As to `CC1(C)S[C@@H]2[C@H](N=CN3CCCCCC3)C(=O)N2[C@H]1C(=O)O`, the relative growth was 93.7% (inactive). Further, for the setting “measured here: growth at 30 °C”, the relative growth came to 82.3%.

As to `CC1CCN(C(=O)COc2ccc(-c3nn(C)c(=O)c4ccccc34)cc2)CC1`, the relative growth is 86.8% (inactive). Also, the relative growth (measured here: growth at 30 °C) was 89.7%.

In the case of `CCSc1ncc(Cl)c(C(=O)Nc2cc(C)ccc2C)n1`, the relative growth is 108% (inactive). In addition, the relative growth (measured here: growth at 30 °C) was determined as 85.1%.

Regarding `Cc1cc(N2CCCCC2)nc2ccc(NC(=O)CCC(=O)N3CCC(C)CC3)cc12`, the relative growth was 78.9% (inactive). For the same molecule, the relative growth (measured here: growth at 30 °C) was found to be 78.2%.

Take `CCOC(=O)OC(C)OC(=O)C1N2C(=O)C(NC(=O)[C@H](N)c3ccccc3)C2SC1(C)C` (some centres undefined): the relative growth is -1.14% (active). Also, the relative growth (measured here: growth at 30 °C) is -0.8%.

Consider `CC1=CC(=O)C=CC1=N/C(=N\S(=O)(=O)c1ccc(C)cc1)c1ccccc1`, for which the relative growth is 104% (inactive). Further, the relative growth (measured here: growth at 30 °C) came out at 57.7%.

In the case of `C=CCn1c(SCC(=O)Nc2sc(C(=O)OC)c(C)c2C(=O)OC)nc2ccccc21`, the relative growth is 103% (inactive). For the same molecule, the relative growth (measured here: growth at 30 °C) turned out to be 90.4%.

Regarding `CC(C)(C)C(=O)Nc1ccc(Br)cc1`, the relative growth was 109% (inactive). Further, under “measured here: growth at 30 °C”, the relative growth was found to be 84.5%.

Take `CC(C)CC(=O)n1c(=O)oc2ccccc21`: the relative growth is 96.6% (inactive). In addition, the relative growth (measured here: growth at 30 °C) was 101%.

On to `O=C(CSc1nnc(-c2ccccc2)o1)N(CC1CCCO1)c1nc2ccccc2s1` (centres undefined), for which the relative growth was 101% (inactive). For the same molecule, under “measured here: growth at 30 °C”, the relative growth amounted to 92.8%.

In the case of `CN(C)S(=O)(=O)c1ccc(C(=O)Nc2nnc(C3CC3)o2)cc1`, the relative growth was 78.8% (inactive). For the same molecule, the relative growth (measured here: growth at 30 °C) is 59.5%.

As for `CSCc1nnc(NC(=O)c2ccc(S(=O)(=O)N3CCCCC3C)cc2)o1` (centres undefined), the relative growth is 0.19% (active). Moreover, for the setting “measured here: growth at 30 °C”, the relative growth is -0.08%.

As to `NC(=O)c1ncoc1-c1cccc(Cl)c1`, the relative growth was 108% (inactive). The relative growth (measured here: growth at 30 °C) amounted to 76%.

`COCCCn1c(C)cc(C(=O)CSc2ncnc3ccccc23)c1C`: the relative growth is 136% (inactive). Moreover, the relative growth (measured here: growth at 30 °C) was 92.1%.

Regarding `O=C(Nc1cccc(-c2nc3ccccc3o2)c1)c1cccc(OCc2ccccc2)c1`, the relative growth is 124% (inactive). In addition, under “measured here: growth at 30 °C”, the relative growth was 93.3%.

Take `CCCNS(=O)(=O)c1ccc(N2CCCCS2(=O)=O)cc1`: the relative growth was 101% (inactive). For the same molecule, the relative growth (measured here: growth at 30 °C) came to 93.7%.

For `CO/N=C(/C(=O)N[C@@H]1C(=O)N2C(C(=O)O)=C(CSc3nc(=O)c(O)nn3C)CS[C@H]12)c1csc(N)n1`, the relative growth was -0.87% (active). Further, the relative growth (measured here: growth at 30 °C) was -0.54%.

`O=C(CN1C(=O)/C(=C/c2ccccc2)Sc2ccccc21)N1CCCC1`: the relative growth was 109% (inactive). Further, where the note is “measured here: growth at 30 °C”, the relative growth is 98.3%.

On to `CCNS(=O)(=O)c1ccc(NC(=O)Nc2cccc(C(F)(F)F)c2)cc1`, for which the relative growth was 98.8% (inactive). In addition, the relative growth (measured here: growth at 30 °C) worked out at 83.1%.

In the case of `COC(=O)c1scc2c(N3CCCCC3)cc(C(F)(F)F)nc12`, the relative growth is 90.2% (inactive). For the same molecule, under “measured here: growth at 30 °C”, the relative growth stood at 95.5%.

In the case of `Cc1cccc(Nc2cc(C)nc(-n3nc(C)cc3C)n2)c1`, the relative growth was -0.22% (active). Besides, the relative growth (measured here: growth at 30 °C) is -0.24%.

`CCOC(=O)c1cc2oc(C)cc2n1CCCN1C(=O)c2ccccc2C1=O`: the relative growth is -0.65% (active). Moreover, the relative growth (measured here: growth at 30 °C) was -0.53%.

`Cc1cccc(OC(=O)Nc2ccccc2)c1`: the relative growth is 102% (inactive). In addition, for the setting “measured here: growth at 30 °C”, the relative growth stood at 91.2%.

Consider `CN(C)[C@@H]1C(=O)C(C(N)=O)=C(O)[C@@]2(O)C(=O)C3=C(O)c4c(O)ccc(Cl)c4[C@@H](O)[C@H]3C[C@@H]12`, for which the relative growth is -0.41% (active). For the setting “measured here: growth at 30 °C”, the relative growth amounted to -1%.

With `O=S(=O)(Nc1ccc2cn[nH]c2c1)c1ccccc1`, the relative growth was 105% (inactive). Besides, under “measured here: growth at 30 °C”, the relative growth came to 98.5%.

In the case of `FC(F)(F)C1CCCN(c2nsc3ccccc23)C1` (centres undefined), the relative growth was -0.41% (active). Also, the relative growth (measured here: growth at 30 °C) is -0.5%.

On to `COCC(C)NC(=O)Nc1c[nH]c2ccccc12` (centres undefined), for which the relative growth is 78.5% (inactive). Moreover, the relative growth (measured here: growth at 30 °C) turned out to be 50.9%.

Turning to `Cc1c(C(=O)NC2CCCC2)oc2ccc(S(=O)(=O)N(C)C3CCCCC3)cc12`, the relative growth was 142% (inactive). Besides, the relative growth (measured here: growth at 30 °C) turned out to be 89.2%.

Take `CC(C)(C)C(=O)CN1C(=O)c2ccccc2C1=O`: the relative growth is 129% (inactive). For the same molecule, the relative growth (measured here: growth at 30 °C) stood at 89.2%.

`CC(=O)OCC(=O)CC12CC3CC(CC(C3)C1)C2`: the relative growth was 83.3% (inactive). In addition, the relative growth (measured here: growth at 30 °C) turned out to be 93.7%.

Take `CCOC(=O)CSc1ccccn1`: the relative growth is 94.9% (inactive). The relative growth (measured here: growth at 30 °C) worked out at 101%.

Consider `COC(=O)c1ccc2c(c1)NC(=O)C(C)N2` (centres undefined), for which the relative growth was 95.5% (inactive). The relative growth (measured here: growth at 30 °C) turned out to be 65.5%.

As for `CCn1c(SCc2c(C)noc2C)nc2cc(S(=O)(=O)N3CCOCC3)ccc21`, the relative growth is 63.8% (inactive). Besides, the relative growth (measured here: growth at 30 °C) stood at 94%.

Take `CCc1ccc(NC(=O)Nc2ccccc2)cc1`: the relative growth is 93.4% (inactive). For the same molecule, under “measured here: growth at 30 °C”, the relative growth came to 96.9%.

`Cc1cccc(C)c1Nc1c(-c2ccccc2O)nc2ncccn12`: the relative growth was 99.7% (inactive). In addition, the relative growth (measured here: growth at 30 °C) was 86.4%.

As for `COc1cccc2c1OCc1sc3[nH]c(=S)[nH]c(=O)c3c1-2`, the relative growth was 50.5% (inactive). Also, for the setting “measured here: growth at 30 °C”, the relative growth was determined as 32.4%.

As for `COc1cc(NC(=O)c2cc3ccc4cccnc4c3[nH]2)cc(OC)c1OC`, the relative growth was 90.5% (inactive). Besides, the relative growth (measured here: growth at 30 °C) was determined as 89.8%.

As for `O=C(Sc1cccs1)c1csc(C2COc3ccccc3O2)n1` (centres undefined), the relative growth is 0.36% (active). Also, the relative growth (measured here: growth at 30 °C) came to -0.46%.

For `Cc1cc(SCc2ccc(F)cc2)c(C)cc1Cl`, the relative growth was 105% (inactive). The relative growth (measured here: growth at 30 °C) was found to be 102%.

For `CC1CCCCN1S(=O)(=O)c1ccc(F)c(C(=O)Nc2ccccc2C(F)(F)F)c1` (centres undefined), the relative growth was 98.5% (inactive). Further, the relative growth (measured here: growth at 30 °C) was determined as 90%.

In the case of `CC(C)C(C(=O)O)n1c(=S)[nH]c2ccccc2c1=O` (centres undefined), the relative growth was 77.7% (inactive). Moreover, the relative growth (measured here: growth at 30 °C) amounted to 94.8%.
